In the supplement of paper PMC3334620:
Over roughly 33,000 sequences, “E-score (-0.5 to 0.5)” has its median near -0.011; the highest 2% begin near 0.28. Many of the other results were omitted from the sample, so the highest values are more common in it than they were.

molecular target: T1, Gcr1 (UniProt P07261); test: PBM E-score (8-mer binding enrichment) (E-score (-0.5 to 0.5)); higher = stronger / more preferred TF binding; conditions: protein concentration: 100 nM; construct: GST-full length
T1 sequence: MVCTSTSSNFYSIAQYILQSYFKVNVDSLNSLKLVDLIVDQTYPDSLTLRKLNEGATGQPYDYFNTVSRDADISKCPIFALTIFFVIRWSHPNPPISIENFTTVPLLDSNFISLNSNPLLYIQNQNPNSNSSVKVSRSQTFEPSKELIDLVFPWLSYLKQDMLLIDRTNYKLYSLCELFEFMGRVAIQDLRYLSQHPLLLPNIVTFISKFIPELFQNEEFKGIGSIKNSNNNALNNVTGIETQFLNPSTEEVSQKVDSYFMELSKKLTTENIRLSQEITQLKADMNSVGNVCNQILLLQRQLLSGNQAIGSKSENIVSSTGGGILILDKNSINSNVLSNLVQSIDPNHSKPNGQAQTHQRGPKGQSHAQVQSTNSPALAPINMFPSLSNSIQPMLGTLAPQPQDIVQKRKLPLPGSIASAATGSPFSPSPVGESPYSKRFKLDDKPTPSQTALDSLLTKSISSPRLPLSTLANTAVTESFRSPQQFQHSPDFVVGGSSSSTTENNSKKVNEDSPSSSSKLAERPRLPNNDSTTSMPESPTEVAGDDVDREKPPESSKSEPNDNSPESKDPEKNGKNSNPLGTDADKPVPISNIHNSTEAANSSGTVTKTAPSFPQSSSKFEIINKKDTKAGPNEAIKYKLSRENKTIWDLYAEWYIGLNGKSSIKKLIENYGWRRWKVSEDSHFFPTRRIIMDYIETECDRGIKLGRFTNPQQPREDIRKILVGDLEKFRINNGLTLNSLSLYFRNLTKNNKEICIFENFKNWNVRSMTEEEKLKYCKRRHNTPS
Summary of the method: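 E-scores (a modified Wilcoxon-Mann-Whitney statistic) were assigned by the Universal PBM Analysis Suite to every ungapped eight-base word pooled with its reverse complement. The input came from universal all-10-mer Agilent arrays made double-stranded by primer extension and probed with GST-tagged yeast transcription factors at about 100-200 nM. Fluorescent anti-GST detected bound protein, and masliner normalised the scans.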

Row | Sequence | PBM E-score
1 | GCTTCGTA | 0.329
2 | GACAGACC | -0.157
3 | AAGCTTCA | -0.0647
4 | ATCCGGAT | 0.286
5 | GATGCGCA | 0.134
6 | AGATACCA | 0.246
7 | ATAGGCTG | -0.0658
8 | ACACTATC | -0.0774
9 | AGTCCTCG | -0.0287
10 | GCGGCAAC | 0.0813
11 | CTAAACGA | -0.00769
12 | CAAGAAGA | 0.354
13 | GCTATTGA | -0.21
14 | CGCGTCTC | 0.301
15 | CTGGAACC | 0.375
16 | ACTTCTAA | 0.0859
17 | ACTCAACA | 0.122
18 | AATCTGGT | 0.281
19 | AAATCCCA | 0.107
20 | ATAGAGGA | 0.346
21 | GCCCTGTA | 0.0785
22 | ACTCCAAA | 0.116
23 | CGGCAGCC | 0.382
24 | AGGAACCG | 0.139
25 | ACCTGTAA | -0.0579

Row | Sequence | PBM E-score
26 | GCAGGCGA | -0.0907
27 | AGTGGAAT | 0.39
28 | GGTTTCCA | 0.119
29 | AAGATATT | 0.125
30 | AGGGGAAT | 0.341
31 | AGGCCGCG | 0.0497
32 | GCCATCCC | -0.173
33 | CCAGCCAA | -0.11
34 | ACTCCTTA | 0.0309
35 | CCGCGAGC | -0.0368
36 | GTTCATAA | 0.0771
37 | ACGCTTCA | -0.0408
38 | TAGCGCCA | 0.181
39 | AGAACTGG | 0.262
40 | CCACCATC | 0.0892
41 | TGATATCA | 0.0841
42 | GTAGGCCA | -0.106
43 | ATAAGAAA | 0.171
44 | GGAGTCCA | 0.344
45 | CGGGAACC | 0.289
46 | TCCTAGAA | 0.174
47 | CTGTGGCA | 0.0358
48 | CCTAAATA | 0.129
49 | AGCTGCTA | 0.226
50 | CTGGCACA | -0.0796

Row | Sequence | PBM E-score
51 | TATCTCGA | -0.115
52 | ACCGGAAG | 0.303
53 | AGAATACG | 0.182
54 | CTTTTGAA | 0.1
55 | ACCAGCCT | 0.0001
56 | AAAAGACG | 0.131
57 | ATTCCACG | 0.0676
58 | ACTCAATA | 0.156
59 | CAACTGGC | 0.0226
60 | AGGCACTA | -0.113
61 | AGTGGAAA | 0.0918
62 | AAATGGAA | 0.239
63 | AAAAGTAG | 0.295
64 | CGCAACCG | 0.24
65 | ATCATAGG | 0.0674
66 | TATTGGGA | -0.02
67 | AATGCCGA | -0.178
68 | CGAGGGGC | 0.0171
69 | ACGCTGCA | 0.0243
70 | CAAGAAGC | 0.24
71 | CTAGCCAC | -0.154
72 | GCGGTTCA | -0.231
73 | AAACAGAG | -0.244
74 | GGGACCCA | 0.303
75 | AGTGGAAC | 0.364

Row | Sequence | PBM E-score
76 | AGATCCCA | 0.265
77 | AATTACAG | 0.283
78 | CTCTAAGA | -0.00019
79 | CAGGCAGC | 0.285
80 | ACAGCACA | -0.109
81 | AACAGGAA | 0.334
82 | CACTCCAG | 0.0875
83 | AAGAATAA | 0.0669
84 | ACGCTTCC | 0.313
85 | GGCTTCAC | -0.14
86 | CGATTTAC | -0.039
87 | AGTCTCGC | -0.154
88 | GCCGGCGC | 0.0181
89 | AGAAGCTC | 0.273
90 | TATGCCCA | -0.14
91 | CGGATCCA | 0.235
92 | GAGCACCA | 0.207
93 | CGTATAAA | 0.32
94 | TCGCCGCA | 0.0198
95 | ACGCAGAT | 0.151
96 | GCTCGAGA | -0.166
97 | ACCTCCTC | -0.194
98 | GAAAACCA | 0.084
99 | CTCCCAAG | 0.0273
100 | TCAGCTGA | -0.106

Row | Sequence | PBM E-score
101 | ATGGAATA | 0.0994
102 | CCTGAGAC | -0.0674
103 | CAGGAAGA | 0.0842
104 | ATTACAGG | 0.355
105 | CTTTCGAA | -0.0912
106 | CCTGTATA | 0.2
107 | CAAGTGGC | 0.146
108 | ACCCGCCC | -0.135
109 | GACACCCC | -0.0371
110 | CCTTAAAG | 0.0175
111 | ACCTGAGA | -0.038
112 | CTTCCAAG | -0.132
113 | ATTATGGA | 0.161
114 | CACCATAC | 0.0726
115 | CTCTTTAA | -0.101
116 | ACGGTATC | -0.0774
117 | CGACTGGA | 0.316
118 | AGGGAAAA | 0.108
119 | CCAGTAAG | 0.222
120 | CCCGATGA | -0.0833
121 | ATATAGAG | 0.133
122 | AAGAAGAG | 0.237
123 | CCGGCGTC | 0.402
124 | CGAGACGC | 0.131
125 | ACGGATTC | 0.237

Row | Sequence | PBM E-score
126 | ACCCTAGT | -0.0547
127 | CGAAGTTA | 0.0921
128 | AGCGTCTC | 0.22
129 | AAGGTGTC | 0.0915
130 | AATGGGAG | 0.0925
131 | TATTCCAA | 0.224
132 | AGGGCTTC | 0.339
133 | CTAGCTGC | 0.161
134 | CGTTCCCA | -0.0578
135 | CTGGCTGA | -0.225
136 | TCGCACCA | 0.0244
137 | AGATTCCG | 0.284
138 | AGGATCCG | 0.0808
139 | ACCCGCTC | -0.0223
140 | CGCATCCA | 0.323
141 | CAGTTCGG | 0.0773
142 | ATGGAACA | -0.0319
143 | GAATCCCA | 0.367
144 | CTATCCCA | -0.0348
145 | AGTTCCTA | 0.116
146 | CGCGGGGA | 0.0382
147 | AGTGCCCA | 0.0254
148 | AGGAAGCA | 0.13
149 | CCATCCGA | -0.0665
150 | CCGGCAGG | -0.253

Row | Sequence | PBM E-score
151 | GAGCATCA | -0.0695
152 | CGCTGAGC | 0.0119
153 | AACTTCCT | 0.376
154 | AAAGCTGC | -0.123
155 | GCTAGCCA | -0.232
156 | GTTCTAAA | 0.0776
157 | CCGGTTGA | 0.0186
158 | GGTGCCCA | 0.382
159 | CAAAGACC | 0.00996
160 | ACAAAGAG | -0.078
161 | CGGTTAGC | -0.0704
162 | ACAGGTAA | 0.0538
163 | GGCAACCC | 0.176
164 | AAGGATGA | -0.116
165 | AAGAAGAT | 0.338
166 | AAGCCCGA | 0.0664
167 | CACTGGAA | 0.318
168 | GTAGTGGA | 0.285
169 | ACAGGATA | 0.177
170 | TCATTGGA | -0.0473
171 | CCATTGGC | 0.0633
172 | AACTACTC | 0.0802
173 | CCAGCCGC | -0.0253
174 | GGCAGCTA | 0.318
175 | CCGCAACC | 0.316

Row | Sequence | PBM E-score
176 | AAGGGCAC | -0.16
177 | AATCCAGA | 0.259
178 | ATTTTGGG | 0.274
179 | ATATCCTC | -0.118
180 | CGGAAGCA | 0.0914
181 | CAGGACGC | 0.412
182 | ACAGCCAC | -0.00306
183 | AGTTGGAA | 0.187
184 | GGACGTCC | 0.291
185 | ACTACGGG | 0.00638
186 | ACCGGGCT | 0.113
187 | AAAGCCCA | -0.0697
188 | AGCTGCAT | -0.077
189 | CTGGACGA | -0.0396
190 | AGACATTA | -0.0316
191 | CACTTCTA | 0.00557
192 | AGTGGCTC | 0.218
193 | CATTTAAA | 0.287
194 | CCGGCGCA | -0.0778
195 | AGCAACCT | 0.316
196 | GCGTCCAA | 0.372
197 | TCAGGCCA | -0.118
198 | AGATCAGA | -0.0273
199 | AAGGAAGC | 0.452
200 | CTATCGCC | -0.00847

Row | Sequence | PBM E-score
201 | CCTGCCAC | 0.0404
202 | ATGGATCA | -0.201
203 | CGGATACG | 0.0225
204 | ACTGGAAT | 0.415
205 | CTTCCGGC | 0.111
206 | ATAGGAAT | 0.27
207 | AAACGCCG | 0.0308
208 | GCGCACCC | -0.0278
209 | CAGGCCAG | -0.207
210 | CCAGATCC | 0.185
211 | AGATCTGG | 0.00449
212 | ATAAGTGA | -0.119
213 | CGGCAACA | 0.206
214 | AAAGAGAC | 0.0252
215 | CGATGCCC | 0.0343
216 | CGACGAAG | -0.219
217 | CCTTGGCC | -0.327
218 | ACGTCAGA | -0.0561
219 | GTTAAATA | 0.0652
220 | AATAAGAG | 0.0844
221 | GAGGAACC | 0.318
222 | ACACCCAC | 0.0847
223 | CCCCGTTC | -0.082
224 | GTTCTCAA | -0.129
